Molecular target: Calmodulin-1 (Homo sapiens) (UniProt P0DP23)
Assay: small molecules binding calmodulin-1 with EGTA – biochemical, small-molecule microarray, Cy5-labelled CALM1, profiling panel (AID 1111);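 also: labelled calmodulin applied in Tris saline Tween buffer holding calcium plus EGTA and DTT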
Details: Cy5-CALM1 binding fluorescence, higher = more signal

| SMILES | composite z-score |
| --- | --- |
| N#Cc1ccc(NN2C(C(O)c3ccc(Br)cc3)C=CC3C(=O)N(c4ccccc4)C(=O)C32)cc1 (centres undefined) | 1.53 |
| Oc1ccc2cc[n+](Cc3cc4c(cc3Br)OCO4)cc2c1 | -0.489 |
| Cc1cc(C)c(C(O)C2C=CC3C(=O)N(c4ccccc4)C(=O)C3N2Nc2ccccc2F)c(C)c1 (centres undefined) | 0.139 |
| COCCOC(=O)N1C(=O)[C@@]2(c3cc(C#CC4=CCCCC4)ccc31)[C@H](C(=O)Nc1nc3ccccc3s1)[C@H]1C(=O)O[C@H](c3ccccc3)[C@H](c3ccccc3)N1[C@@H]2c1ccc(O)cc1 | 1.07 |
| COc1ccc([Si](C)(C)[C@H]2[C@H](CC(=O)N(CCO)Cc3ccccc3)O[C@@]3(C(=O)N(C)c4c(Br)cc(C)cc43)[C@@H]2C)cc1 | -0.763 |
| O=C(c1ccccc1)N1C(=O)[C@]2(Cc3ccccc31)N=C(c1ccc(OCCCO)cc1)O[C@@H]2c1ccccc1 | 1.43 |
| COc1ccc(CCNC(=O)[C@@]2(c3ccc([N+](=O)[O-])cc3)CC(=O)N(C3CCCCC3)[C@@H]2c2ccc(CO)cc2)cc1 | 0.36 |
| O=C(NCCN1CCOCC1)[C@@H]1c2ccccc2C(=O)N(Cc2ccccc2Cl)[C@H]1c1ccc(CO)cc1 | -0.635 |
| CS(=O)(=O)CCOC(=O)C1=CC(c2ccc(CO)cc2)=CC(C2CC2)N(Cc2sc3ccccc3c2Cl)C=C1C(=O)OCCS(C)(=O)=O (centres undefined) | 0.0782 |
| CC1=C2[C@@H](CCc3ccccc3)OB(O)C[C@@H]2[C@@H]2C(=O)N(C)C(=O)[C@@H]2C1 | 0.0309 |
| CN1C2C=C(CCCO)C(C3C(=O)N(C(N)=O)C(=O)C32)C1C1CC1 (centres undefined) | -0.495 |
| NCCCCCCNC(=O)[C@@H]1C[C@@H]2C(=O)N[C@@H](CCCCN)C(=O)N2[C@@H]1c1ccc(O)cc1 | -0.301 |
| CC1CC/C=C\[C@H]2OC34C=CCN(C(C)(C)C)C(=O)[C@H]3N(CCCCCO)C(=O)[C@@H]4C2C(=O)O1 (some centres undefined) | -0.835 |
| Cc1ccc(F)cc1S(=O)(=O)N[C@@H]1CCN(Cc2ccc(Br)cc2)C1 | -1.03 |
| COC(=O)[C@@]1(Cc2ccc(OC)cc2)[C@H]2c3cc(C(=O)N4CCCC4)n(CCO)c3C[C@H]2CN1C(=O)c1ccccc1 | 0.841 |
| CCOC(=O)C[C@H]1[C@H](OC(=O)c2ccccc2-c2ccccc2)[C@@H](NC(=O)c2ccc3ccccc3c2)c2cc(OCCCO)ccc2N1C(=O)c1ccccc1 | -0.09 |
| CCCC1(C(=O)OC)C=C2C(=C(C)C(=O)C2C)CN1 (centres undefined) | -0.119 |
| O=C1C2C=CC(C(O)C3CC=CCC3)N(Nc3ccccc3)C2C(=O)N1c1ccccc1 (centres undefined) | 1.08 |
| CC(C)N1C(=O)C[C@@](C(=O)NC2CC2)(c2ccc([N+](=O)[O-])cc2)[C@H]1c1ccc(CO)cc1 | -0.673 |
| C=C(C(=O)CC[C@H](OC(=O)c1ccccc1-c1ccccc1C(=O)O)c1cccc(OCCO)c1)C(C)C | -0.119 |
| COC(=O)c1c(CC[C@@H](CO)NC(=O)N[C@@H](C)Cn2cc(-c3ccccn3)nn2)oc(C(C)=O)c1C(=O)OC | -0.063 |
| COCC(=C=CC[C@H](O)c1ccc(CO)o1)CCO | -0.0876 |
| COCC(=C=CC[C@H](O)c1ccc(OCCO)cc1)CCO | -0.31 |
| COc1cc(NN2C(C(O)c3ccco3)C=CC3C(=O)N(C)C(=O)C32)cc(OC)c1OC (centres undefined) | 0.723 |

Molecular target: Calmodulin-1 (Homo sapiens) (UniProt P0DP23)
Assay: small molecules binding Ca-loaded calmodulin-1 – biochemical, small-molecule microarray, Cy5-labelled CALM1, plus calcium, artefact control for SMM control-protein annotation, profiling panel (AID 1112);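 also: score merges spot fluorescence with signal to noise from triplicate slides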
Details: Cy5-CALM1 binding fluorescence, higher = more signal

| SMILES | composite z-score |
| --- | --- |
| Cc1ccc(S[C@]2(C(=O)NCC(F)(F)F)CC(=O)N(Cc3cc(C(F)(F)F)cc(C(F)(F)F)c3)[C@@H]2c2ccc(CO)cc2)cc1 | 0.159 |
| COCCOC(=O)N1C(=O)[C@@]2(c3ccccc31)[C@H](c1ccc(O)cc1)N1[C@H](c3ccccc3)[C@H](c3ccccc3)OC(=O)[C@H]1[C@@H]2C(=O)N1CCN(c2ncccn2)CC1 | 0.618 |
| CCCCC(CC)C(O)C1C=CC2C(=O)N(c3ccccc3)C(=O)C2N1Nc1ccccc1F (centres undefined) | -0.264 |
| COC(=O)C/C=C/C[C@]1(O)C(=O)N(C)c2ccccc21 | -0.895 |
| COCCOC(=O)N1C(=O)[C@@]2(c3cc(C#CCCO)ccc31)[C@H](c1ccc(OCCO)cc1)N1[C@H](c3ccccc3)[C@H](c3ccccc3)OC(=O)[C@H]1[C@@H]2C(=O)Nc1nc2ccccc2s1 | 0.682 |
